# Tau fibril FP: inhibitors of human tau fibril formation. actives 0.39% (n = 280,000). Potency, µM (top dose mostly 57.7 µM), for the others: at the top dose activity, negative = inhibition, most hits filed as inhibitors. P10636. K18 P301L tau heparin fibrillization, Alexa594 FP, 6 h; further: nearly all actives have a fitted effect of over 55% in size
# Target sequence (P10636 561-689 P618L limits assumed): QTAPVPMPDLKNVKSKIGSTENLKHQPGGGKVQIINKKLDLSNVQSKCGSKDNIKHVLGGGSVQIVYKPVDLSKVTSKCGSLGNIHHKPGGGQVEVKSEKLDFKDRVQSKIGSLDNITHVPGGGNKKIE
#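 K18 P301L tau (15 uM unlabeled/0.24 uM Alexa 594-labeled, final) + compound + heparin 20 uM final; 100 mM NaOAc pH 7; 6 hr 37 C; ThT 30 uM final added, 1 hr RT; FP ex 555/em 632 nm.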
# Tau ThT inhib: blocks human tau fibril formation measured by thioflavin T | actives 2.1% (n = 270,000) | Potency, µM (top dose mostly 57.4 µM), for the others: top-dose activity, negative = inhibition, most hits filed as inhibitors | recombinant tau K18 P301L, heparin-induced fibrillization, ThT fluorescence | AID 1460 | P10636; further: nearly all actives have a fitted effect of over 55% in size
#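 In this qHTS, human K18 P301L tau is incubated with compound and heparin for 6 hr at 37 C, and Thioflavin T fluorescence then reports fibril load.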
# TexasRed fluor: Texas Red fluorescence interference in TRb-SRC2 counter-screen. TRb/SRC2 Texas Red total fluorescence interference. Potency, µM (series often up to 106 µM), for inactives: top-dose fluorescence change, negative = quenching. actives 0.29% (n = 280,000); active means well fitted curve in either direction with a large enough effect; inconclusive means small, poorly fitted or top-dose-only effect
#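 Human TRb ligand-binding domain at 0.6 uM with 20 nM Texas Red SRC2 peptide in Tris buffer containing 1 uM T3 and 5% DMSO, incubated with compound 5 h at ambient temperature. Total fluorescence (555/632 nm) calculated as parallel + 2 × perpendicular.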
# TRb-SRC2 inh: TRbeta-SRC2 interaction inhibition; P10828; TRbeta-SRC2 peptide binding, fluorescence polarization; receptor liganded with 1 µM T3; Potency, µM (doses to about 106 µM), for inactives: at the highest dose activity change, negative = inhibition, usual class: inhibitors; actives 0.065% (n = 280,000); AID 1469;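 further: plate controls were bound peptide for no effect and peptide without receptor for full effect; nearly all actives have a fitted effect of over 50% in size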
#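 Binding of a 20-amino-acid Texas Red SRC2 peptide (20 nM) to TRb ligand-binding domain (0.6 uM) with agonist T3 at 1 uM was followed by fluorescence polarization after a 5 hr room-temperature incubation.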
# Tau fluor counter: counter-screen for tau fibril formation inhibitors | Potency, µM (highest dose often 57.7 µM), for the others: at the highest dose activity change, negative = decrease | tau K18 P301L Alexa594 fluorescence, heparin fibrillization | actives 0.93% (n = 280,000); further: nearly all actives have a fitted effect of over 55% in size
#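 Human tau K18 P301L (15 uM unlabeled, 0.24 uM Alexa 594-labeled) in 100 mM sodium acetate pH 7 with 20 uM heparin, 6 hr at 37 C. ThT 30 uM added, 1 hr ambient; Alexa 594 FP and total fluorescence read at 555/632 nm.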
# RGS12 GoLoco inh: inhibitors of human Gai1-RGS12 GoLoco interaction (red fluorophore); Gai1:RGS12 GoLoco peptide FP, rhodamine, 10 min; Potency, µM (titrated, usually from 61.6 µM), for inactives: at the highest dose activity, negative = inhibition, most hits filed as inhibitors; actives 0.44% (n = 230,000); P63096; active means well fitted inhibition curve with a large enough effect, not every such curve was filed as active; inactive means no such curve, though single readings can be large or run the other way; further: nearly all actives have a fitted effect of over 30% in size
# Target sequence (P63096 whole entry, looked up): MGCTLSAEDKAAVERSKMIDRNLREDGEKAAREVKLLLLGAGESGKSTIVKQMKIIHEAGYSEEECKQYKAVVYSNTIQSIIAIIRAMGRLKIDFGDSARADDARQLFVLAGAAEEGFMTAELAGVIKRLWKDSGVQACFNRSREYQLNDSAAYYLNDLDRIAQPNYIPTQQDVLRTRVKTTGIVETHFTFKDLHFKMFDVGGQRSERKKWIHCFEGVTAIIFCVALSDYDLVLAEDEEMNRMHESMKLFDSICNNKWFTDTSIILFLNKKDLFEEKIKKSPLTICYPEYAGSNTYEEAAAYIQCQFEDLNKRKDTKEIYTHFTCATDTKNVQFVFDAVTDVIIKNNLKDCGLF
# Numbers without * were called inactive; ? = inconclusive; . = no result given; [ ] = another dose, or the depositor's remark. Hits are enriched below; roughly 3.2% of the tested compounds scored in any of these assays. Unless noted, the call rests on the fitted dose curve; in most records, active means well fitted curve in the direction sought with a large enough effect; inconclusive means small, poorly fitted or top-dose-only effect, or another doubt; inactive means no such curve, though single readings can be large; an effect the other way counts as inactive or inconclusive. Unless noted, on the % scale 0 is the no-effect control and ±100 the full control effect; potency means the concentration at half of the fitted maximal effect.
SMILES,Tau fibril FP,Tau ThT inhib,TexasRed fluor,TRb-SRC2 inh,Tau fluor counter,RGS12 GoLoco inh
Cc1ccc(C(c2ccccc2)c2c(C)[nH]c3ccccc23)s1 (stereo not drawn),2.4%,-13.0%,5.3%,6.9%,-13.3%,.
O=C1OCC2OC(O)C(O)C(O)C2OC(=O)c2cc(O)c(O)c(O)c2-c2c(O)c(O)c3oc(=O)c4c(c(O)c(O)c5oc(=O)c2c3c54)-c2c1cc(O)c(O)c2O (stereo not drawn),?,7.94µM*,-8.7%,0.4%,?,-45.4%
Cc1c(N=C2C=CC(=O)c3ccccc32)c(=O)n(-c2ccccc2)n1C,7.94µM*,2.24µM*,-23.2%,-25.1%,4.47µM*[quencher],-1.0%
COc1ccc(OC)c(Nc2nc3ccccc3nc2-n2nc(C)cc2C)c1,?,-9.8%,0.7%,7.7%,12.6µM*[quencher],.
COc1ccc(NC(=O)c2ccc(NCCCN3CCOCC3)c([N+](=O)[O-])c2)cc1,13.0%,15.8µM*,-7.7%,-17.8%,-21.1%,7.5%
O=C1c2ccccc2C(=O)C1Cc1cccc2ccccc12,-11.6%,?,-1.3%,-4.0%,-23.4%,-5.5%
CC(c1ccccc1)C(CC(=O)O)C(=O)NC1CCCCC1 (stereo not drawn),-14.8%,0.8%,-0.7%,-2.4%,-5.8%,5.0%
Cc1ccc(C(=O)[C@@H]2[C@H]3C4COC(O4)C(=O)[C@@H]3[C@H]3C=Cc4ccccc4N32)cc1 (stereo partly drawn),?,22.4µM*,1.5%,-5.2%,?,3.9%
CCNC(=S)N1CCN(c2ccc([N+](=O)[O-])cc2)CC1,2.2%,5.62µM*,0.3%,4.1%,-5.2%,7.9%
COc1ccc2c(c1)-c1c(ssc1=S)C(C)(C)N2,-9.9%,14.1µM*,-4.5%,3.6%,15.8µM*[quencher],-9.3%
CC1(OC(=O)c2ccc(Cl)nc2)C(=O)C=C2C=C(C3CC3)OC=C2C1=O (stereo not drawn),-5.1%,-15.4%,10.3%,-9.2%,-11.5%,6.3%
C/C=C(/C)C#N,.,.,-1.5%,2.6%,.,7.3%
COc1ccc(CN=C(Nc2ccccc2)SC2CC(=O)NC2=O)cc1 (stereo not drawn),-4.4%[2.34 µM],10µM*,10.5%,2.6%,-63.0%,9.7%
C/C=C/C=C/CCCCCCCO,.,.,-4.8%[201 µM],3.4%[201 µM],.,.
CN1C(=O)/C(=C/C=C2\SCCN2C)SC1=S,4.3%,?,-2.7%,9.3%,-14.5%,11.6%
Cc1ccc2c(c1)N(C(=O)N1CCC(C(=O)NC3CCCCCC3)CC1)CCO2,5.7%,-9.6%,-15.2%,1.1%,?,.
Cn1sc(=O)n(Cc2ccccc2)c1=O,.,.,2.3%,-0.2%,.,.
Nc1ccc(Nc2ccccc2N)cc1,?,15.8µM*,-3.4%,5.7%,14.1µM*[quencher],90.0%
Cc1ccc(CSc2ncc(Cl)c(C(=O)Oc3ccccc3F)n2)cc1,-12.1%,15.8µM*,0.5%,-0.7%,-24.2%,.
COc1ccc(NC(=O)CN2C(=O)CC(c3ccc(C)c(C)c3)=Nc3ccccc32)cc1OC,-0.7%,?,-3.8%,3.4%,25.1µM*[quencher],.
COc1ccc(CC(=O)Nc2c(C(=O)N3CCN(c4ccccc4F)CC3)oc3ccccc23)cc1OC,4.0%,-16.3%,-0.2%,4.3%,-10.4%,.
C[C@@]12C=Cc3occc3C1CC[C@@]13C[C@@H](CCC12)[C@@](O)(CO)C3 (stereo partly drawn),10µM*,11.2µM*,?,18.2%,?,0.7%
CCN1/C(=C\C(=S)Nc2ccccc2)Sc2ccccc21,?,7.94µM*,-0.3%,3.5%,?,35.1%
C=C[C@](C)(O)CCC1C(=C)CC(O)C2C(C)(C)CCCC12C (stereo partly drawn),-3.4%,-10.4%,-4.5%,-3.5%,-16.4%,0.6%
COc1cccc(NC(=O)CSC2=Nc3ccccc3N=C(c3ccc(F)cc3)C2)c1,-17.9%,-4.2%,-1.2%,4.4%,?,.
SMILES,Tau fibril FP,Tau ThT inhib,TexasRed fluor,TRb-SRC2 inh,Tau fluor counter,RGS12 GoLoco inh
N#Cc1cc(Sc2ccccn2)c([N+](=O)[O-])cc1C#N,-16.6%,14.1µM*,-23.6%,6.9%,?,225.6%
C=CCn1c(N)c(C(=O)NCC2CCCO2)sc1=S (stereo not drawn),-6.3%,0.3%,-0.1%,-2.3%,-0.5%,8.1%
O=[N+]([O-])c1cc(Cl)cc(/C=N/n2cnnc2)c1O,4.4%,?,1.7%,-2.5%,6.0%,5.4%
O=C(Nc1ccc(F)cc1)c1nc(SCc2ccccc2F)ncc1Cl,-12.1%,0.8%,-2.6%,-10.0%,-5.6%,.
CCn1c2ccccc2c2cc(NC(=O)COc3ccc(OC)cc3)ccc21,7.1%,?,2.0%,8.9%,?,-4.8%
COc1cccc(-n2c(SCc3cc(=O)oc4cc(O)c(O)cc34)nc3ccccc3c2=O)c1,?,25.1µM*,-28.8%,6.5%,14.1µM*[quencher],2.1%
C#CCN1C(=O)S/C(=C/C=C/c2ccc(N(C)C)cc2)C1=O,?,1.58µM*,?,?,19.9%,-85.4%
CC1O[C@@H](O[C@@H]2C(O)C[C@H](O[C@@H]3C(O)C[C@@H](OC4CC[C@@]5(C)C6CC(O)[C@@]7(C)C(C8=CC(=O)OC8)CC[C@@]7(O)C6CC[C@@H]5C4)OC3C)OC2C)CC(O)[C@H]1O (stereo partly drawn),5.5%,0.0%,0.0%,-3.9%,-4.4%,-1.5%
COc1ccc(-c2cn[nH]c2-c2ccc(OCc3ccc([N+](=O)[O-])cc3)cc2O)cc1OC,?,?,-1.5%,8.7%,7.08µM*[quencher],-9.7%
COc1cc(/C=C2/C(=O)c3cccc([N+](=O)[O-])c3C2=O)c(Br)cc1O,?,12.6µM*,-19.7%,-5.7%,?,19.9%
CN(C)c1ccc(N=Cc2nc(-c3ccccc3)oc2OC(=O)c2cccc(Cl)c2)cc1,?,7.94µM*,0.6%,-20.1%,?,31.4%
COc1cc(OC)cc(C2=Nn3c(nnc3-c3cccc(OC)c3)SC2)c1,.,.,-2.5%,-7.1%,.,.
O=S(=O)(Nc1cccc(-c2ccc(N3CCCCC3)nn2)c1)c1ccc(F)cc1F,8.6%,?,-7.4%,2.9%,-23.6%,.
OC[C@@H]1[C@@H](c2ccc(F)cc2)C(c2ccc(F)cc2)=NN1c1ccccc1,-0.6%[81.3 µM],?,-4.1%,0.7%,28.2µM*[quencher],11.3%[88.7 µM]
Cc1ccc(Cl)cc1N1CCN(C(=O)c2ccc3c(c2)N(Cc2ccccc2F)C(=O)c2ccccc2S3=O)CC1 (stereo not drawn),-5.3%,-8.9%,3.3%,1.6%,-6.6%,.
Cc1cc(=O)c2c(O)cc(O)c(C)c2o1,?,25.1µM*,-3.1%,-2.0%,28.2µM*[quencher],-1.1%
CC(=O)[C@@H]1[C@@H]2C(=O)N(C3CCCCC3)C(=O)[C@@H]2C2c3ccccc3C=CN21 (stereo partly drawn),-14.6%,?,-3.2%,-11.8%,-18.2%,13.7%
Nc1[nH]n(-c2ccccc2)c(=O)c1N=Nc1ccccc1,11.5%,2.51µM*,-6.6%,-2.3%,5.01µM*[quencher],2.2%

# Compound activity from PubChem.
